Structures can show the parent of a compound that is named as a salt. ± gives the standard deviation of the averaged measurements.
Experiments:
Assay in all cases: cell viability (% of vehicle); higher = less cytotoxic
HCI01 [1] = cells of a triple-negative basal-like breast cancer xenograft; details: 1 µM; 72 h
UCD52 [2] = cells of a triple-negative basal-like breast cancer xenograft; details: 1 µM; 72 h
WHIM2 [3] = cells of a triple-negative basal-like breast cancer xenograft; details: 1 µM; 72 h
WHIM30 [4] = cells of a triple-negative basal-like breast cancer xenograft; details: 1 µM; 72 h
HCI01 [5] = details: 10 µM; 72 h
HCI03 = cells of an ER-positive luminal breast cancer xenograft; details: 10 µM; 72 h
HCI09 = cells of a triple-negative luminal androgen receptor type breast cancer xenograft; details: 10 µM; 72 h
HCI11 = cells of an ER-positive luminal breast cancer xenograft; details: 10 µM; 72 h
HCI13 = cells of an ER-positive luminal breast cancer xenograft; details: 10 µM; 72 h
HCI16 = cells of a triple-negative basal-like breast cancer xenograft; details: 10 µM; 72 h
UCD52 [6] = details: 10 µM; 72 h
WHIM2 [7] = details: 10 µM; 72 h
WHIM30 [8] = details: 10 µM; 72 h

Structure (SMILES)	cell viability (HCI01 [1])	cell viability (UCD52 [2])	cell viability (WHIM2 [3])	cell viability (WHIM30 [4])	cell viability (HCI01 [5])	cell viability (HCI03)	cell viability (HCI09)	cell viability (HCI11)	cell viability (HCI13)	cell viability (HCI16)	cell viability (UCD52 [6])	cell viability (WHIM2 [7])	cell viability (WHIM30 [8])
CCOC(=O)c1c(CSc2ccccc2)n(C)c2cc(Br)c(O)c(CN(C)C)c12.Cl [Arbidol HCl]	86.5	78.9	82.9	92.6	82.6 ± 33	87.3	58.6 ± 4.3	114	64.4 ± 11	92.3	35.7 ± 1.1	39.3 ± 9.1	85.2 ± 6.7
O=C1C=CC=CC1=C1NC(=C2C=CC=CC2=O)N(c2ccc(C(=O)O)cc2)N1 [Deferasirox]	87.9	92	92.2	98.2	65.5 ± 9.3	129	62 ± 39	107	62.9 ± 16	101	77.7 ± 33	95.2 ± 25	70.1 ± 1.5
CC(C)COc1ccc(CNC(=O)N(Cc2ccc(F)cc2)C2CCN(C)CC2)cc1 [Pimavanserin]	93.5	83.6	103	88	98.1 ± 1.5	111	56.7 ± 18	81	171 ± 10	87.3	46.4 ± 3.1	43.7 ± 2.7	83.5 ± 3.7
Clc1ccc(C(Cn2ccnc2)OCc2ccsc2Cl)c(Cl)c1 (centres undefined) [Tioconazole]	98.7	104	111	90.1	115 ± 63	110	40.7 ± 32	92.1	50.1 ± 3.6	119	60.2 ± 8.4	35.8 ± 5.1	100 ± 2.3
COc1nc2ccc(Br)cc2cc1[C@@H](c1ccccc1)[C@@](O)(CCN(C)C)c1cccc2ccccc12 [Bedaquiline fumarate]	90.7	108	97.8	99.8	79.1 ± 18	75.7	64.5 ± 22	80.3	116.1 ± 1.1	87	42.6 ± 0.72	48.7 ± 2.1	70 ± 2.9
COc1cccc2c1C(=O)c1c(O)c3c(c(O)c1C2=O)C[C@@](O)(C(C)=O)C[C@@H]3O[C@H]1C[C@H](N)[C@H](O)[C@H](C)O1.Cl [Daunorubicin HCl]	128	27.8	23.1	48	32.2 ± 4.8	141	32.8 ± 8.5	31.2	41.3 ± 3.9	49.9	30.4 ± 2.6	42.07 ± 0.39	44.6 ± 10
Cl.Clc1ccccc1CN1CCc2sccc2C1 [Ticlopidine HCl]	99.4	97.4	99.6	91.9	56.5 ± 32	108	82 ± 2.9	91.6	108 ± 34	97.2	62.5 ± 2.4	82.5 ± 24	89.7 ± 5.6
CNCCCC12CCC(c3ccccc31)c1ccccc12.Cl [Maprotiline HCl]	90.9	81.1	93.2	83.3	89.8 ± 4.9	75.5	56.8 ± 21	78.4	107.1 ± 0.46	80.2	35.4 ± 2.8	66.6 ± 10	44.8 ± 30
CCOC(=O)C1=C(COCCN)NC(C)=C(C(=O)OC)C1c1ccccc1Cl.O=S(=O)(O)c1ccccc1 (centres undefined) [Amlodipine Besylate]	93.3	97.5	107	88.5	94.062 ± 0.027	115	63.8 ± 45	110	97.8 ± 2.3	102	50 ± 3.2	37 ± 1.7	81.2 ± 8.3
COc1cc2c(Nc3ccc(Br)cc3F)ncnc2cc1OCC1CCN(C)CC1 [Vandetanib (ZD6474)]	70	46.5	37.5	64.8	59.1 ± 20	32.2	30.7 ± 21	52.9	73.4 ± 36	56.4	25.2 ± 4.2	54.4 ± 11	25.7 ± 1.9
CS(=O)(=O)O.Cc1c(O)cccc1C(=O)NC(CSc1ccccc1)C(O)CN1CC2CCCCC2CC1C(=O)NC(C)(C)C (centres undefined) [Nelfinavir Mesylate]	90.1	61.6	101	81.4	64.3 ± 30	92.1	30.1 ± 3.1	104	48.22 ± 0.17	53.7	48 ± 2	38.4 ± 2	71.9 ± 5.4
CCOc1nc2cccc(C(=O)OC(C)OC(=O)OC3CCCCC3)c2n1Cc1ccc(-c2ccccc2-c2nn[nH]n2)cc1 (centres undefined) [Candesartan Cilexetil]	88.5	97.3	106	99.7	18.1 ± 12	94.5	18.3 ± 4.6	72.3	47.71 ± 0.052	75.3	74.3 ± 16	37.6 ± 6.6	128 ± 5.3
Br.Cc1ccc(Sc2ccccc2N2CCNCC2)c(C)c1	113	71.2	102	80.6	28 ± 3	44.4	17.5 ± 4	76.7	39.1 ± 6.4	35.3	23.6 ± 4.2	33.9 ± 14	26.9 ± 4.6
COC(=O)c1ccc2c(c1)NC(=O)C2=C(Nc1ccc(N(C)C(=O)CN2CCN(C)CC2)cc1)c1ccccc1 [Nintedanib (BIBF 1120)]	83.1	46	46.6	51.2	70.5 ± 19	63.6	51.4 ± 46	59	71.2 ± 12	85.5	34.9 ± 2.4	65.2 ± 15	47 ± 11
Cl.OC(CNCC(O)C1CCc2cc(F)ccc2O1)C1CCc2cc(F)ccc2O1 (centres undefined) [Nebivolol]	91.1	92.3	91.5	103	75.3 ± 2.5	87.2	86.8 ± 8.1	87.2	94.2 ± 18	64.9	38.43 ± 0.34	40.5 ± 9.2	81 ± 2.3
CNCCC(Oc1ccc(C(F)(F)F)cc1)c1ccccc1.Cl (centres undefined) [Fluoxetine HCl]	91.1	75.6	99.1	84.1	98.1 ± 5	98.4	84.6 ± 29	75.2	104 ± 12	58.6	47.8 ± 1.9	44.9 ± 6	65.9 ± 10
CCCCc1oc2ccccc2c1C(=O)c1cc(I)c(OCCN(CC)CC)c(I)c1.Cl [Amiodarone HCl]	96.6	101	94.7	98.4	69.5 ± 16	54.7	32.8 ± 9.1	75	36.2 ± 4	60	40.7 ± 7.3	37 ± 6	83.1 ± 5.7
Cc1c(-c2ccc(O)cc2)n(Cc2ccc(OCCN3CCCCCC3)cc2)c2ccc(O)cc12.Cl [Bazedoxifene HCl]	120	94.2	89.7	91.6	56.4 ± 32	41.6	21.6 ± 0.65	73.9	38 ± 6.1	114	45.6 ± 2.9	53.2 ± 6.3	83.1 ± 1.6
CC1=C(C(=O)OC(C)C)C(c2cccc([N+](=O)[O-])c2)C(C(=O)OC2CN(C(c3ccccc3)c3ccccc3)C2)=C(N)N1 (centres undefined) [Azelnidipine]	93.6	73.5	85.9	88.3	33.6 ± 1.3	59	21.5 ± 0.58	80.4	41.6 ± 5.9	62	93.5 ± 6.1	61.3 ± 19	57.7 ± 26
CC(C)N=c1cc2n(-c3ccc(Cl)cc3)c3ccccc3nc-2cc1Nc1ccc(Cl)cc1 [Clofazimine]	88.1	84.9	90.3	80.2	54.8 ± 28	83.9	38.8 ± 13	88.8	43.6 ± 9.1	77.6	44.2 ± 1.7	53.1 ± 15	68.8 ± 6.1
CC(Oc1cc(-c2cnn(C3CCNCC3)c2)cnc1N)c1c(Cl)ccc(F)c1Cl [(R)-Crizotinib]	154	67.6	106	95.7	60 ± 23	135	24.8 ± 3.8	89.6	141.8 ± 0.89	41.9	23.1 ± 3.7	39.3 ± 3.3	125 ± 27
CCN1CCN(Cc2ccc(Nc3ncc(F)c(-c4cc(F)c5nc(C)n(C(C)C)c5c4)n3)nc2)CC1.CS(=O)(=O)O	83.9	46.7	130	52.6	87.8 ± 54	136	83 ± 14	135	71.6 ± 8.8	116	26.16 ± 0.13	30.4 ± 14	80.6 ± 5.5
Cl.Nc1ccn(C2OC(CO)C(O)C2O)c(=O)n1 (centres undefined) [Cytarabine hydrochloride]	71.5	114	86.3	90.1	75.2 ± 11	105	122 ± 36	147	61.5 ± 3.5	73.9	105 ± 5.7	58 ± 8.3	81.1 ± 11
COC(=O)C1=C(C)NC(C)=C(C(=O)OCCN(C)Cc2ccccc2)C1c1cccc([N+](=O)[O-])c1.Cl (centres undefined) [Nicardipine HCl]	108	94.4	93.5	100	66 ± 2.2	99.9	35.5 ± 4.3	65.4	55.4 ± 8.6	126	55.37 ± 0.27	48.8 ± 8.4	80 ± 5.5
Cc1cc(-n2c(=O)[nH]c(=O)n(C)c2=O)ccc1Oc1ccc(SC(F)(F)F)cc1 [Toltrazuril]	90.8	97.6	105	90.8	75.8 ± 1.2	132	61.9 ± 18	84	117 ± 11	115	79.5 ± 4.9	41.3 ± 3.9	98.6 ± 14
COc1ccc2cc1Oc1ccc(cc1)CC1c3c(cc4c(c3Oc3cc5c(cc3OC)CCN(C)C5C2)OCO4)CCN1C (centres undefined) [Cepharanthine]	86.1	52.9	80.7	60.6	57.1 ± 12	64.3	26.6 ± 5.9	73.5	159 ± 37	170	36.2 ± 1.8	64.7 ± 8.1	94.3 ± 9.8
Cc1ccc(NC(=O)c2ccc(CN3CCN(C)CC3)cc2)cc1Nc1nc(-c2cccnc2)cs1 [Masitinib (AB1010)]	113	85.9	114	84.6	53.6 ± 6.1	68.7	20 ± 2.6	37.8	55.8 ± 12	93.6	49.9 ± 13	46.2 ± 8	146 ± 61
CC(CCC(=O)O)C1CCC2C3CCC4CC(O)CCC4(C)C3CCC12C (centres undefined) [Lithocholic Acid]	89.2	96.6	92.9	91.5	65.5 ± 50	132	95.1 ± 24	103	84.8 ± 7	91.3	86.8 ± 6.5	37.8 ± 10	90.1 ± 6.3
